# Eya2 phos inh = qHTS Assay for Inhibitors of the Phosphatase Activity of Eya2. Protein phosphatase EYA2 (Homo sapiens), O00167. recombinant Eya2, OMFP fluorescence dephosphorylation (OMFP is methylfluorescein phosphate). Potency, µM (titrated, usually from 76.9 µM), for the others: top-dose activity, negative = inhibition, most hits filed as inhibitors. 330,000 tested, 0.006% active. AID 488837, 2010; also: potency is read from the fitted curve at half-maximal effect
#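 Eya2 protein (added as 0.2 uM solution) was preincubated with compound for 10 min at ambient temperature in 50 mM HEPES pH 7.5, 50 mM NaCl, 5 uM MgCl2, 0.05% BSA, 1 mM DTT. OMFP (added at 50 uM) then reacted 10 min; fluorescence read at 485/525 nm.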
# TrxR1 substrate = qHTS Assay for Substrates of Mammalian Selenoprotein Thioredoxin Reductase 1 (TrxR1): qHTS; Potency, µM (titrated, usually from 114 µM), without a hit: at the top dose activity change, negative = substrate turnover; purified TrxR1 substrate turnover, NADPH consumption readout; AID 588456, 2011; Thioredoxin reductase 1, cytoplasmic (Rattus norvegicus), O89049; 390,000 tested, 0.01% active; also: potency is read from the fitted curve at half-maximal effect; nearly all actives have a fitted effect of over 50% in size
#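 Rat TrxR1, dispensed at 90 nM, was prereduced with 400 uM NADPH (final) for 5 min at ~22 deg C, then incubated with compound 15 min before 400 uM selenite. A first-read NADPH fluorescence drop versus no-compound background flagged substrates.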
# GALK inh = qHTS Assay for Inhibitors of Human Galactokinase (GALK); P51570; Purified GALK, Kinase-Glo residual ATP luminescence; Potency, µM (series often up to 57.5 µM), for inactives: at the top dose activity change, negative = inhibition, usual class: inhibitors; 270,000 tested, 0.007% active; AID 1868, 2009; also: potency is read from the fitted curve at half-maximal effect
# Target sequence (P51570 whole entry, looked up): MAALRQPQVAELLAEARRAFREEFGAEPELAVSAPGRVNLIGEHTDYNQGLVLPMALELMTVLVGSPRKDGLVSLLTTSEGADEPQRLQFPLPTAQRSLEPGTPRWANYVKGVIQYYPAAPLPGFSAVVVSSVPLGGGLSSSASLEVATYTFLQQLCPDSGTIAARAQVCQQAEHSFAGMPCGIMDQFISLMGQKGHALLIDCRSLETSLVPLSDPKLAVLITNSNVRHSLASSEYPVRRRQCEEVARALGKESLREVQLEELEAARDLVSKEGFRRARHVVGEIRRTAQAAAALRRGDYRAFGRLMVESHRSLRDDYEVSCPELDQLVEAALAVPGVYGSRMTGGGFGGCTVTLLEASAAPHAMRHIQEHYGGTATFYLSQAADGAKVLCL
#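 Quantitative HTS: GALK 5 nM, ATP 35 uM, galactose 100 uM, 1 h room temperature, then luciferase-based ATP detection.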
# Six1-Eya2 inh = qHTS Assay for Inhibitors of the Six1/Eya2 Interaction | AlphaScreen GST-Six1/His-Eya2 binding, biochemical; stronger effect = lower value | activity change, % (test concentration not listed) | 360,000 tested, 0.56% active | AID 651725, 2012; in the data active = activity change below about -65%; inconclusive = mostly about -30% to -63%
#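 GST-Six1 + His-Eya2 (5X stock: 250/500 nM); Tris pH 8.0, 300 mM NaCl, 0.05% BSA, 0.02% Tween 20; GSH donor/Ni acceptor beads; 1 h 37 °C dark; AlphaScreen readout.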
# TrxR1 inh = qHTS Assay for Inhibitors of Mammalian Selenoprotein Thioredoxin Reductase 1 (TrxR1): qHTS. 390,000 tested, 1% active. recombinant rTrxR1, NADPH fluorescence consumption, selenite substrate. AID 588453, 2011. Potency, µM (series often up to 114 µM), for inactives: at the highest dose activity change, negative = inhibition, most hits filed as inhibitors; also: potency is read from the fitted curve at half-maximal effect; nearly all actives have a fitted effect of over 65% in size
#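 Rat TrxR1 (90 nM in the dispensed reagent) was pre-reduced with 400 uM NADPH for 5 min at room temperature, then incubated with compound for 15 min. After 400 uM selenite was added, NADPH fluorescence (Ex 340/Em 450 nm) was followed for 8 min.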
# CtBP-E1A inh = qHTS Assay for Inhibitors of the CtBP/E1A Interaction; CtBP / adenovirus E1A interaction (AlphaScreen); AlphaScreen GST-E1A/His-CtBP binding, 1536-well; stronger effect = lower value; activity change, % (test concentration not listed); 340,000 tested, 0.49% active; AID 651724, 2012; in the data active = activity change below about -65%; inconclusive = mostly about -30% to -63%
#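 Steps: dispense buffer (Tris pH 8.0, NaCl 300 mM, TCEP 1 mM, BSA, Tween 20); add 5X protein mix (GST-E1A, His-CtBP, 125 nM each); pin 23 nL compound; 2 h at 37 °C, dark; add 5X beads (50 ug/mL); 1 h; read.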
# * marks the source's active call; other numbers are inactive results; ? = inconclusive; / = not tested or not shown; [ ] = another dose, or the depositor's remark. A selection: hits, their analogues and other compounds. The true share with any hit is near 1.5%. Unless noted, calls follow the shape of the dose curve; as a rule, active = well fitted curve in the direction sought with a large enough effect; inconclusive = small, poorly fitted or top-dose-only effect, or another doubt; inactive = no such curve, though single readings can be large; an effect the other way counts as inactive or inconclusive. % is scaled to controls: 0 for no effect and ±100 for the full control effect.
SMILES,Eya2 phos inh,TrxR1 substrate,GALK inh,Six1-Eya2 inh,TrxR1 inh,CtBP-E1A inh
COc1ccc(N2C(=O)CC(Sc3nnc(-c4ccccc4)o3)C2=O)cc1 (stereo not given),19%,2%,7%,0,40µM*,-3
Cc1c(F)cccc1NC(=O)C1CCCN1S(=O)(=O)c1ccc(F)cc1 (stereo not given),/,-6%,/,/,6%,/
Cc1ccc(CS(=O)Cc2ccc(C(=O)NC3CCCC(C)C3C)o2)cc1 (stereo not given),-10%,8%,0%,2,45µM*,2
C=C(CN(C)C)C(=O)c1ccc(OC2OC(COC(C)=O)C(OC(C)=O)C(OC(C)=O)C2OC(C)=O)cc1 (stereo not given),/,9%[11.4 µM],/,5,2.8µM*,-18
CC(C)n1cc(/C=N/NC(=O)COc2cccc3cccnc23)c2ccccc21,-12%,-4%,2%,-16,-10%,-2
O=C(N/N=C/c1cccc2nccnc12)c1ccncc1,0%,-8%,-2%,-68*,1%,-89*
Nc1nn2c(C(F)(F)F)cc(=O)[nH]c2c1N=Nc1cccc(F)c1,-8%,-8%,6%,-17,3%,-6
COc1ccc(Cl)c(Cn2cnc3c(cnn3C(C)(C)C)c2=O)c1F,/,5%,/,/,3%,/
CCSc1nc(-c2ccc(OC)cc2)nc2c1Cc1c(CO)cnc(C)c1O2,/,6%,/,/,16%,/
O=C(CCN1CCOCC1)c1ccc(Br)cc1,3%,12%[57.1 µM],3%,1,0.45µM*,7
CCOC(=O)C1=C(O)c2ccccc2C(=O)/C1=C\c1ccc(C)cc1,3%,-18%,-1%,-22,11µM*,-10
CN(C)/[N+]([O-])=N/Oc1cc(F)c([N+](=O)[O-])cc1[N+](=O)[O-],/,-10%,/,/,20µM*,/
Cc1ccc(Cl)cc1NC(=O)CSC1=Nc2ccccc2C2=NC(Cc3ccccc3)C(=O)N12 (stereo not given),/,1%[57.1 µM],/,/,11%[57.1 µM],/
CC(C)=CC(=O)OCC(=O)Nc1ccccc1Cl,-2%[15.4 µM],-7%,1%,1,-13%,6
CCCSCCCNC(=O)c1ccc2nc(Cc3ccccc3)oc2c1,/,0%[57.1 µM],/,/,25%[57.1 µM],/
Cc1cc(C(=O)N/N=C\c2cc(C(C)(C)C)ccc2O)n[nH]1,3%,1%,-8%,?,19%,-68*
COc1ccc(C(C)=O)cc1COC(=O)c1cc(C)oc1C,3%,-4%,5%,-7,10µM*,0
COC(=O)c1ccc(N2CCc3ccccc32)c([N+](=O)[O-])c1,-16%,-2%,1%,-70*,11%,-29
Clc1cccc(-n2cc(-c3ccccc3)c3c(N4CCCCC4)ncnc32)c1,/,-8%[57.1 µM],/,/,-11%[57.1 µM],/
CCc1cccc(NC(=O)CSc2ncc3c(n2)-c2ccccc2N(CC)S3(=O)=O)c1,/,-1%[57.1 µM],/,/,-5%[57.1 µM],/
CCOC(=O)C1Nc2ccc(C(=O)O)cc2C2C=CCC12 (stereo not given),-11%,-1%,2%,?,11µM*,-22
Cn1cc(CCNC(=O)CC2C(=O)NCCN2Cc2cccc(Oc3ccccc3)c2)cn1 (stereo not given),0%,17%,2%,2,25µM*,/
CCOc1ccc(NC(=O)c2c(NC(=O)CNCCN3CCOCC3)sc3c2CCC3)cc1,-8%,1%,-5%,?,-2%,-82*
COC(=O)Cn1c(C)nc([N+](=O)[O-])c1Br,-2%,9%[57.1 µM],8%,-11,16µM*,9
O=[N+]([O-])c1ccc(O)c(/C=N/Nc2nn[nH]n2)c1,-4%,-8%[57.1 µM],-2%,-74*,-6%[57.1 µM],?
SMILES,Eya2 phos inh,TrxR1 substrate,GALK inh,Six1-Eya2 inh,TrxR1 inh,CtBP-E1A inh
CCCC1Cc2[nH]c(=O)c(C#N)cc2CO1 (stereo not given),9%,211%,1%,8,?,-70*
COc1cc(N=C2C(=O)N3CCCc4cccc2c43)cc(OC)c1,-3%,-11%,0%,6,9%[57.1 µM],-76*
COc1ccc(C2c3c(oc4ccc(F)cc4c3=O)C(=O)N2Cc2ccc3c(c2)OCO3)cc1 (stereo not given),/,-2%,/,/,4%,/
COc1ccc(N2CCN(C(=O)c3cn(C)c4ccc(S(=O)(=O)N(C)C5CCCCC5)cc4c3=O)CC2)cc1,/,-4%,/,/,4%,/
Cc1c(-c2ccccc2)c(=O)oc2c(CN3CCCC3)c(O)ccc12,/,490%[57.1 µM],/,/,12%[57.1 µM],/
O=C(Oc1ccc(Br)cc1C(=S)N1CCOCC1)c1ccc([N+](=O)[O-])cc1[N+](=O)[O-],6%,10%[57.1 µM],-1%,-94*,0%[57.1 µM],?
O=C(/C=C/c1cccnc1)/C=C/c1cccnc1,2%,-12%,0%,-2,18µM*,5
O=C(CCl)N1CCCC1c1ccc2c(c1)OCCO2 (stereo not given),-4%,4%,0%,-7,25µM*,2
CCNC(=S)N1CCN(c2ccccn2)CC1,0%,6%,0%,0,10%,0
CC1CCCCN1CCCNC(=O)c1ccc2c(c1)sc1nc(-c3ccc(F)cc3)cn12 (stereo not given),/,-3%,/,/,-3%,/
Cn1nc([N+](=O)[O-])nc1Sc1cccc2cccnc12,2%,6%[0.0914 µM],2%,-90*,19%,/
O=C(N/N=C/C=C/c1ccco1)c1cccnc1,-16%,-12%,-2%,-9,5.6µM*,-11
CC1=NOC(=O)/C1=C\c1ccc(-c2cc(Cl)ccc2Cl)o1,-2%,10%,-14%,-14,16µM*,-22
COc1ccccc1OCC(=O)N/N=C/c1cccc2cccnc12,-18%,4%,3%,-74*,7%,-86*
c1ccc(-c2nc(-c3ccccn3)no2)cc1,3%,9%,11%,0,22%,-25
CCOc1ccccc1N(CC)C(=O)Cn1ncc2c([nH]c3ccccc32)c1=O,/,-7%,/,/,6%,/
Cc1cc(C)c2cc3c(N)c(C(=O)Nc4c(C)[nH]c(=O)[nH]c4=O)sc3nc2c1,-4%,6%,-1%,-71*,-24%,-14
Cc1cc(N)ccc1N1CCCC1,-1%,-2%,-4%,-14,13µM*,2
COc1ccc(NC(=O)c2noc3c2CSc2ccccc2-3)cc1Cl,/,3%,/,/,6%,/
C[n+]1ccc(/C=C/c2ccc([N+](C)(C)C)cc2)c2ccccc21,/,-12%,/,/,-33%,/
O=C(CSc1ccc(-c2ccccn2)nn1)NC1CCCCC1,0%,7%[57.1 µM],-2%,-90*,18%[57.1 µM],-72*
O=[N+]([O-])c1ccc(/C=C2\CCC(C3=CCCC3)=C2N2CCOCC2)cc1,6%,-10%,2%,1,40µM*,15

# Assay outcomes as filed in PubChem BioAssay.
